Results as given in PubChem BioAssay (NCATS).
Results filed as inconclusive are left out. Calls of active or inactive are those of the source. The call rests on the fitted dose curve; in most records, active means well fitted cell-killing curve with a large enough effect; inconclusive means small, poorly fitted or top-dose-only effect, or effect the other way; inactive means no such curve, though single readings can be large or run the other way.

Test: Quantitative High-Throughput drug screen in 47 multiple myeloma cell lines against the NCATS MIPE library collection: KMS34_JCRB cell viability assay (AID 1918985); further: nearly all actives have a fitted effect of over 40% in size;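 on viability, percent of control: 100% = DMSO-only wells and 0% = media-only wells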
Details: KMS34 myeloma viability, CellTiter-Glo ATP luminescence, 48 h; series mostly up to 45.8 µM; viability, percent of control: at the top concentration
How it was run: (§1)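 Cells were exposed to library compounds for 48 hours, after which ATP was measured by CellTiter-Glo. Signal was taken as median relative luminescence units.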
Potency means the concentration at half of the fitted maximal effect.

Row | SMILES | Potency | viability, percent of control
1 | CCS(=O)(=O)N1CC(CC#N)(n2cc(-c3ncnc4[nH]ccc34)cn2)C1 | 6.62 µM (active) | –
2 | CC(=O)Nc1ccc([C@H](C)C(=O)Nc2ncc(C(C)C)s2)cc1 | 3.72 µM (active) | –
3 | CC(C(=O)O)c1ccc(-c2ccccc2)c(F)c1 (stereo unspecified) | – | 118% (inactive)
4 | O=c1c(-c2ccc(O)cc2)coc2cc(O)ccc12 | – | 116% (inactive)
5 | CCn1cc(C(=O)O)c(=O)c2ccc(C)nc21 | – | 113% (inactive)
6 | CC1(C)CCC[C@@]2(C)[C@@H]1CC[C@@]1(C)OC(=O)C[C@H]21 | – | 92.7% (inactive)
7 | CCC(=O)NC[C@H](Cc1ccc(OCCc2nc(-c3ccccc3)oc2C)cc1)NC(C)=CC(=O)c1ccc(C(F)(F)F)cc1 | 23.5 µM (active) | –
8 | NC[C@@H]1O[C@@H](O[C@H]2[C@@H](O)[C@H](O[C@@H]3[C@@H](O)[C@@H](N)C[C@H](N)[C@H]3O[C@H]3O[C@H](CN)[C@@H](O)[C@@H](O)[C@H]3N)O[C@H]2CO)[C@H](N)[C@@H](O)[C@@H]1O | – | 114% (inactive)
9 | CCC(CC)[C@H](NC(C)=O)[C@@H]1[C@H](O)[C@@H](C(=O)O)C[C@@H]1N=C(N)N | – | 120% (inactive)
10 | O=c1c(O)c(-c2ccc(O)cc2)oc2cc(O)cc(O)c12 | – | 87.2% (inactive)
11 | CO[C@H]1C(=O)[C@]2(C)[C@@H](OC)C[C@H]3OC[C@@]3(OC(C)=O)[C@H]2[C@H](OC(=O)c2ccccc2)[C@]2(O)C[C@H](OC(=O)[C@H](O)[C@@H](NC(=O)OC(C)(C)C)c3ccccc3)C(C)=C1C2(C)C | – | 17.7% (inactive)
12 | CC(C)C[C@H](CC(=O)O)C(=O)N[C@@H](Cc1c[nH]c2ccccc12)C(=O)N[C@@H](C)c1ccccc1 | – | 75% (inactive)
13 | O=C(O)c1ccccc1C(=O)Nc1ccc(-c2ccccc2)cc1 | – | 110% (inactive)
14 | Cc1ccc(C(C)(O)c2nc3ccccc3s2)c(C)c1 (stereo unspecified) | – | 112% (inactive)

Test: Quantitative High-Throughput drug screen in 47 multiple myeloma cell lines against the NCATS MIPE library collection: OCIMY7_PLB cell viability assay (AID 1918987); further: nearly all actives have a fitted effect of over 65% in size
Details: OCI-MY7 myeloma viability, CellTiter-Glo ATP, 48 h; viability (% of DMSO): at 45.8 µM (top of the series)
How it was run: as §1

Row | SMILES | Potency | viability (% of DMSO)
15 | CCS(=O)(=O)N1CC(CC#N)(n2cc(-c3ncnc4[nH]ccc34)cn2)C1 | 8.33 µM (active) | –
16 | CC(C(=O)O)c1ccc(-c2ccccc2)c(F)c1 (stereo unspecified) | 14.8 µM (active) | –
17 | O=C(N[C@@H](c1ccccc1)[C@@H]1CCCCN1)c1cccc(C(F)(F)F)c1Cl | – | 144% (inactive)
18 | CC[C@H]1OC(=O)[C@H](C)C(=O)[C@H](C)[C@@H](O[C@H]2O[C@H](C)C[C@H](N(C)C)[C@@H]2O)[C@](C)(OC)C[C@@H](C)C(=O)[C@H](C)[C@H]2N(CCCCn3cnc(-c4cccnc4)c3)C(=O)O[C@]12C | 14.8 µM (active) | –
19 | O=c1c(-c2ccc(O)cc2)coc2cc(O)ccc12 | – | 175% (inactive)
20 | CN1CCN(CCOc2cc(OC3CCOCC3)c3c(Nc4c(Cl)ccc5c4OCO5)ncnc3c2)CC1 | 18.7 µM (active) | –
21 | CNC(=O)c1ccccc1Sc1ccc2c(C=Cc3ccccn3)n[nH]c2c1 | 2.64 µM (active) | –
22 | CC1(C)S[C@H]2[C@H](NC(=O)[C@@H](N)c3ccc(O)cc3)C(=O)N2[C@@H]1C(=O)O | 3.72 µM (active) | –
23 | CS(=O)c1ccc(-c2nc(-c3ccc(F)cc3)c(-c3ccncc3)[nH]2)cc1 (stereo unspecified) | 9.59 µM (active) | –
24 | O=c1c(O)c(-c2ccc(O)cc2)oc2cc(O)cc(O)c12 | 14.8 µM (active) | –
25 | CO[C@H]1C(=O)[C@]2(C)[C@@H](OC)C[C@H]3OC[C@@]3(OC(C)=O)[C@H]2[C@H](OC(=O)c2ccccc2)[C@]2(O)C[C@H](OC(=O)[C@H](O)[C@@H](NC(=O)OC(C)(C)C)c3ccccc3)C(C)=C1C2(C)C | – | 17.7% (inactive)
26 | COc1ccc2cccc(CCNC(C)=O)c2c1 | – | 205% (inactive)
27 | CCNc1cc(NC2CCC(O)CC2)nc(Nc2ccc3c(ccn3Cc3ccccc3)c2)n1 (stereo unspecified) | 16.6 µM (active) | –
28 | CN(C)Cc1ccc(-c2nc3cccc4c3n2CCNC4=O)cc1 | 8.33 µM (active) | –
29 | COc1cc(NC(=O)c2ccc(-c3ccc(Cl)cc3)o2)cc(OC)c1 | 3.32 µM (active) | –
30 | CO[C@H]1C=CO[C@@]2(C)Oc3c(C)c(O)c4c(O)c(c5c(c4c3C2=O)NC2(CCN(CC(C)C)CC2)N=5)=NC(=O)C(C)=CC=C[C@H](C)[C@H](O)[C@@H](C)[C@@H](O)[C@@H](C)[C@H](OC(C)=O)[C@H]1C | 4.18 µM (active) | –
31 | O=C(O)c1ccccc1C(=O)Nc1ccc(-c2ccccc2)cc1 | – | 182% (inactive)
32 | NC(CO)(CO)CCc1ccc(Sc2cccc(OCc3ccccc3)c2)cc1Cl | 11.8 µM (active) | –

Test: Quantitative High-Throughput drug screen in 47 multiple myeloma cell lines against the NCATS MIPE library collection: OCIMY5_PLB cell viability assay (AID 1918988); further: nearly all actives have a fitted effect of over 65% in size;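 on viability, % of control: 100% = DMSO-treated wells and 0% = wells with media alone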
Details: OCI-MY5 myeloma viability, ATP luminescence, 48 h; series mostly up to 45.8 µM; viability, % of control: at the top concentration
How it was run: as §1

Row | SMILES | Potency | viability, % of control
33 | CCS(=O)(=O)N1CC(CC#N)(n2cc(-c3ncnc4[nH]ccc34)cn2)C1 | 7.43 µM (active) | –
34 | CC(=O)Nc1ccc([C@H](C)C(=O)Nc2ncc(C(C)C)s2)cc1 | 0.743 µM (active) | –
35 | O=C(N[C@@H](c1ccccc1)[C@@H]1CCCCN1)c1cccc(C(F)(F)F)c1Cl | 18.7 µM (active) | –
36 | CC[C@H]1OC(=O)[C@H](C)C(=O)[C@H](C)[C@@H](O[C@H]2O[C@H](C)C[C@H](N(C)C)[C@@H]2O)[C@](C)(OC)C[C@@H](C)C(=O)[C@H](C)[C@H]2N(CCCCn3cnc(-c4cccnc4)c3)C(=O)O[C@]12C | 26.4 µM (active) | –
37 | CC(C)(C)C(=O)Oc1ccc2c(c1)nc(NC(=O)c1cccc([N+](=O)[O-])c1)n2CCCO | 18.7 µM (active) | –
38 | CN1C[C@H]2c3ccccc3Oc3ccc(Cl)cc3[C@@H]2C1 | 13.2 µM (active) | –
39 | O=c1c(-c2ccc(O)cc2)coc2cc(O)ccc12 | 14.8 µM (active) | –
40 | O=C1Nc2ccc(Cl)cc2C(C#CC2CC2)(C(F)(F)F)O1 (stereo unspecified) | 16.6 µM (active) | –
41 | CN1CCN(CCOc2cc(OC3CCOCC3)c3c(Nc4c(Cl)ccc5c4OCO5)ncnc3c2)CC1 | 18.7 µM (active) | –
42 | CC1(C)CCC[C@@]2(C)[C@@H]1CC[C@@]1(C)OC(=O)C[C@H]21 | 23.5 µM (active) | –
43 | CNC(=O)c1ccccc1Sc1ccc2c(C=Cc3ccccn3)n[nH]c2c1 | 0.935 µM (active) | –
44 | CS(=O)c1ccc(-c2nc(-c3ccc(F)cc3)c(-c3ccncc3)[nH]2)cc1 (stereo unspecified) | 19.1 µM (active) | –
45 | CCC(=O)NC[C@H](Cc1ccc(OCCc2nc(-c3ccccc3)oc2C)cc1)NC(C)=CC(=O)c1ccc(C(F)(F)F)cc1 | 18.7 µM (active) | –
46 | NC[C@@H]1O[C@@H](O[C@H]2[C@@H](O)[C@H](O[C@@H]3[C@@H](O)[C@@H](N)C[C@H](N)[C@H]3O[C@H]3O[C@H](CN)[C@@H](O)[C@@H](O)[C@H]3N)O[C@H]2CO)[C@H](N)[C@@H](O)[C@@H]1O | – | 185% (inactive)
47 | O=c1c(O)c(-c2ccc(O)cc2)oc2cc(O)cc(O)c12 | 26.4 µM (active) | –
48 | CO[C@H]1C(=O)[C@]2(C)[C@@H](OC)C[C@H]3OC[C@@]3(OC(C)=O)[C@H]2[C@H](OC(=O)c2ccccc2)[C@]2(O)C[C@H](OC(=O)[C@H](O)[C@@H](NC(=O)OC(C)(C)C)c3ccccc3)C(C)=C1C2(C)C | – | 32.1% (inactive)
49 | C[C@@H]1CCN(C(=O)CC#N)C[C@H]1N(C)c1ncnc2[nH]ccc12 | 13.2 µM (active) | –
50 | CN(C)Cc1ccc(-c2nc3cccc4c3n2CCNC4=O)cc1 | 20.9 µM (active) | –
51 | O=c1cc(-c2cccc3c2Sc2ccccc2S3)oc(N2CCOCC2)c1 | 20.9 µM (active) | –
52 | CC(C)n1cnc2c(NCCCCCCNC(=O)OC(C)(C)C)nc(NCCO)nc21 | 29.6 µM (active) | –
53 | CO[C@H]1C=CO[C@@]2(C)Oc3c(C)c(O)c4c(O)c(c5c(c4c3C2=O)NC2(CCN(CC(C)C)CC2)N=5)=NC(=O)C(C)=CC=C[C@H](C)[C@H](O)[C@@H](C)[C@@H](O)[C@@H](C)[C@H](OC(C)=O)[C@H]1C | 23.5 µM (active) | –
54 | O=C(O)c1ccccc1C(=O)Nc1ccc(-c2ccccc2)cc1 | – | 143% (inactive)
55 | NC(CO)(CO)CCc1ccc(Sc2cccc(OCc3ccccc3)c2)cc1Cl | 20.9 µM (active) | –
56 | O=C(O)[C@H]1O[C@H](Oc2cc3oc(-c4ccccc4)cc(=O)c3c(O)c2O)[C@H](O)[C@@H](O)[C@H]1O | 23.5 µM (active) | –
